KKLEB cytotox: reduces viability of KKLEB cystic fibrosis airway cells. activity change (cytotoxicity), % at 5 µM. KKLEB CF airway cells viability, ATPlite luminescence, overnight; stronger effect = lower value; cells stimulated with P. aeruginosa culture filtrate. actives 0.36% (n = 360,000);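 active means corrected activity change at or below -50% at 5 µM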
TWEAK Fn14 block: blocks TWEAK-Fn14 interaction in a reporter cell assay; TWEAK-stimulated Fn14 reporter cells, luciferase luminescence, 8 h; inhibition, % at 10 µM; actives 2% (n = 360,000); in the data active means inhibition above about 50%
TROY NFkB inh: blocks TROY-dependent signaling in reporter cells; Q293 LMP1-TROYcd NF-kB luciferase reporter, 4 h; inhibition, % at 10 µM; actives 0.98% (n = 360,000); AID 1347056;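 active means compounds whose plate-normalised and pattern-corrected inhibition of the luciferase reporter signal at the single screening dose is 50% or more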
CF NFkB inh: blocks PAF-induced NF-kB reporter in cystic fibrosis cells | KKLEB NF-kB-GFP reporter, GFP fluorescence overnight | inhibition, % at 5 µM | actives 0.86% (n = 360,000);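 active means at least 50% inhibition at 5 µM, scaled per plate between neutral and stimulator controls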;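 further: PAF is a Pseudomonas aeruginosa culture filtrate used as stimulus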
Peg3 promoter: Peg3 promoter activity inhibition; HeLa PEG-Prom luciferase reporter, luminescence, overnight; inhibition, % at 20 µM; actives 1.7% (n = 360,000); AID 588405;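 active means inhibition of at least 50% at 20 µM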
HIF-2a inh: blocks HIF-2a reporter activity. AID 624352. 786-0 RCC cells HIF-2a reporter, luciferase luminescence, overnight. inhibition, % at 18.8 µM. actives 0.72% (n = 360,000);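 active means inhibition of the luminescence signal of 40% or more relative to plate controls, in a single-dose primary screen at 18.75 µM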
Mdm2-MdmX confirm: Mdm2/MdmX (human) interaction inhibition, confirmed; shares compounds with HIF-2a inh; actives 99% (n = 740); SaOS-2 split-luciferase Mdm2/MdmX complementation, luminescence; inhibition, % at 8 µM; AID 504601;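 active means mean inhibition of the luminescence signal across two replicates at or above 26 percent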
HIF-2a conf: HIF-2a inhibition, single concentration confirmation; inhibition, % at 18.8 µM; actives 56% (n = 1,800); shares compounds with HIF-2a inh; AID 651580; 786-0 RCC cells, HIF-2a luciferase reporter luminescence, overnight;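 active means mean inhibition across four replicates of at least 40 percent at the single tested concentration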
HIF-1a counter: counter-screen for HIF-2a inhibitors: HIF-1a inhibition in MiaPaCa-2 cells; shares compounds with HIF-2a inh; MiaPaCa-2 HIF-1a luciferase reporter, desferoxamine, overnight; inhibition, % at 18.8 µM; actives 72% (n = 1,800);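 active means mean inhibition of the reporter signal across four replicates at the single tested dose of 50% or more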
Hits are given with their value; . = inactive; / = no result shown. An excerpt weighted towards active compounds, which were near 4% of everything screened.

SMILES	KKLEB cytotox	TWEAK Fn14 block	TROY NFkB inh	CF NFkB inh	Peg3 promoter	HIF-2a inh	HIF-2a conf	HIF-1a counter	others
COc1cc(OC)c(C#N)c(S(=O)(=O)Cc2ccccc2)c1	.	.	.	.	.	.	/	/
CC1(C)Cc2c(c(N3CCOCC3)nc3sc4c(NCCN)ncnc4c23)CO1	.	.	.	.	100	45	.	.
Cc1ccc(/C=C/C(=O)c2ccc([N+](=O)[O-])o2)cc1	/	/	/	/	/	/	/	/	Mdm2-MdmX confirm=103
Cc1ccc2nc(-c3ccc(NC(=O)COCC(=O)O)cc3)sc2c1	.	.	.	.	.	.	/	/
COC(=O)COc1ccc(S(=O)(=O)N2CCc3ccccc3C2)cc1C	.	.	.	.	.	76	.	.
O=C1c2ccccc2CCCC12N=NCC2c1cccc2ccccc12 (stereo not given)	.	.	.	.	.	.	/	/
COc1ccc(Cn2nnnc2C(c2cc3cccc(C)c3[nH]c2=O)N2CCN(C)CC2)cc1 (stereo not given)	.	.	.	.	.	41	.	.
NC(=O)CSc1ncc(-c2ccc([N+](=O)[O-])cc2)[nH]1	.	.	.	.	.	.	/	/
COc1ccc(CN2CCN(c3ncnc4scc(-c5ccc(F)cc5)c34)CC2)cc1	.	.	.	.	.	.	/	/
O=C1OC(c2ccccc2)(c2ccc3cc(O)ccc3c2)c2ccccc21 (stereo not given)	.	60	.	.	79	40	.	98
O=C(Oc1c(CN2CCOCC2)cc(Cl)c2cccnc12)c1cccs1	.	.	.	.	.	.	/	/
O=C(N/N=C/c1ccc(OC(F)F)cc1OC(F)F)c1ccc(Br)cc1	.	.	.	.	.	.	/	/
O=C(C[C@H]1C[C@H](C(=O)N2CCCCC2)[C@@]2(CCc3ccccc3)c3[nH]c4ccc(Cl)cc4c3CCN2C1=O)NCCCn1ccnc1	.	.	55	.	.	76	.	98
CCC(=O)Nc1cccc(C(=O)c2ccc(C)c(C)c2)c1	.	.	.	.	.	45	65	.
Cc1cc(Nc2ccc([N+](=O)[O-])cc2)c2ccccc2n1	.	.	.	.	.	.	/	/	Mdm2-MdmX confirm=103
CCOC(=O)c1c(-c2ccccc2)csc1NC(=O)CCN1C(=O)c2ccccc2C1=O	.	.	.	.	.	.	/	/
CCCCCCCCN1C(=O)[C@H](CC(=O)N2CCN(C(=O)OCC)CC2)C[C@@]2(C(=O)OC)CCCCC=C12	/	.	.	/	/	.	/	/
COCCn1c(SCC(=O)Nc2cc(C)on2)nnc1-c1ccccc1	.	.	.	.	.	.	/	/
S=c1[nH]nc(-c2ccccc2)n1/N=C/c1ccc(-c2ccccc2Cl)o1	.	.	.	.	.	.	/	/	Mdm2-MdmX confirm=100
COc1ccc(NC(=O)/C(C#N)=C/c2c(C)nn(-c3ccc(F)cc3)c2Cl)cc1OC	.	.	.	.	.	43	.	54
CC(C)(C)c1ccc(C(=O)Nc2sc3c(c2C(=O)O)CCC3)cc1	.	88	62	.	.	96	96	75
O=C(CCl)N(c1ccc(Cl)cc1)c1c[nH]c2ccccc12	-89	67	.	84	103	95	96	107	Mdm2-MdmX confirm=103
O=C1CCCCC1(O)Cc1ccc2c(c1)OCO2 (stereo not given)	.	.	.	.	.	.	/	/
C=CCn1c2ccccc2c2nnc(SCCN3CCCCC3)nc21	.	.	.	.	.	.	/	/
Cc1ccc(C(C)C)c(OCc2ccc(-c3nnco3)cc2)c1	.	.	.	.	.	69	71	.
SMILES	KKLEB cytotox	TWEAK Fn14 block	TROY NFkB inh	CF NFkB inh	Peg3 promoter	HIF-2a inh	HIF-2a conf	HIF-1a counter	others
CN(C)CCOCCOc1ccc(Cl)cc1C(C)(C)C	.	.	.	.	.	.	/	/
COc1ccc2oc(C(=O)OCC(=O)Nc3ccc(C(=O)N(C)C)cc3)c(C)c2c1	.	.	.	.	.	.	/	/
Cc1cccc2sc(N(CCCN(C)C)C(=O)CN3C(=O)c4ccccc4C3=O)nc12	.	.	.	.	.	.	/	/
CC(C)Cc1nc2oc3c(Cl)ncnc3c2c2c1CCC2	.	90	.	.	106	67	49	108	Mdm2-MdmX confirm=103
CCOC(=O)N1CCN(c2ncnc3c2cnn3-c2ccc(OC)cc2)CC1	.	.	/	.	.	.	/	/
O=C(c1ccccc1)c1cc(Cl)ccc1N1C(=O)C=CC1=O	.	.	.	58	105	75	78	.
COc1cccc(-c2cnc(C(O)c3cccc(OC)c3)[nH]2)c1 (stereo not given)	.	.	.	.	.	.	/	/
CC(C)(C)c1ccc(C(=O)NCCOc2ccccc2F)cc1	.	95	75	.	67	41	61	73
CCOC(=O)c1sc(NC(=O)c2cc(-c3ccccc3)nc3ccccc23)c(C#N)c1C	.	62	63	.	.	.	/	/	Mdm2-MdmX confirm=98
CC(=O)N(Cc1ccc(F)cc1)C1=C(NCCc2ccccc2)C(=O)c2ccccc2C1=O	-55	82	66	86	103	91	/	/	Mdm2-MdmX confirm=101
